# Results filed as inconclusive are left out. Where a call stands in place of a potency, no number is given. Activity calls are given as the source filed them. Calls come from the whole dose curve; as a rule, active = well fitted cell-killing curve with a large enough effect in the repeat runs; inconclusive = weak or mixed curves, or effect the other way; inactive = flat fitted curve, though single readings scatter.
# Experiment: qHTS RealTime-Glo MT Cell Viability Assay in HEK293 cells - 8 hour (AID 1224887); note: top concentration of the series differs between compounds; nearly all actives have a fitted effect of over 50% in size
# Conditions: RealTime-Glo luminescence; series mostly up to 76.8 µM
# Outline: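 HEK293 cells mixed with RealTime-Glo reagents (NanoLuc plus cell-permeant prosubstrate) at 600 cells/well, preincubated 5 h at 37 C/5% CO2, then given 23 nL compound in DMSO. Nonlytic luminescence from viable cells was read at 0, 8, 16, 24, 32 and 40 h.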
row,Structure (SMILES),Potency
1,O=C(Oc1ccccc1)c1ccc(O)cc1,inactive
2,CCc1ccccc1O,inactive
3,Cc1cc(O)cc(C)c1Cl,inactive
4,CCOC(=O)/C=C\C(=O)OCC,inactive
5,CC1=C(CC(=O)O)c2cc(F)ccc2/C1=C\c1ccc(S(C)=O)cc1 (stereo unspecified),inactive
6,Nc1cc(-c2ccncc2)c[nH]c1=O,inactive
7,CCCCCCCCCCC=CC1CC(=O)OC1=O (stereo unspecified),inactive
8,C=CC(=O)OCCCCCCCC(C)C,inactive
9,CCCCOCCOCCOC(=O)CCCCC(=O)OCCOCCOCCCC,inactive
10,O=C(O)c1ccc([N+](=O)[O-])cc1,inactive
11,CC1(C)CC(N=C=O)CC(C)(CN=C=O)C1 (stereo unspecified),inactive
12,NC(=O)/N=N/C(N)=O,inactive
13,CNC[C@H](O)[C@@H](O)[C@H](O)[C@H](O)CO,inactive
14,CC(=O)Nc1ccc(C(=O)O)cc1,inactive
15,O=C1O[C@H](CO)[C@@H](O)[C@H](O)[C@H]1O,inactive
16,C=C(C)C(=O)OCCCCCC,inactive
